What all share (assay): DAPPL (digital affinity profiling via proximity ligation, sequencing); 10 mM Tris-HCl pH 7.5, 50 mM NaCl, 1 mM DTT, 4% glycerol, room temperature, 30 min; GST-TFs on glutathione beads, 16-mer random dsDNA library, 0.1% formaldehyde crosslink after washing; high values mean tight binding
Common to all, as to conditions: protein: recombinant; tags: N-terminal GST; dsDNA, one strand shown

One assay has as its target T1, ERF (Homo sapiens, UniProt P50548 1-548).
T1 sequence: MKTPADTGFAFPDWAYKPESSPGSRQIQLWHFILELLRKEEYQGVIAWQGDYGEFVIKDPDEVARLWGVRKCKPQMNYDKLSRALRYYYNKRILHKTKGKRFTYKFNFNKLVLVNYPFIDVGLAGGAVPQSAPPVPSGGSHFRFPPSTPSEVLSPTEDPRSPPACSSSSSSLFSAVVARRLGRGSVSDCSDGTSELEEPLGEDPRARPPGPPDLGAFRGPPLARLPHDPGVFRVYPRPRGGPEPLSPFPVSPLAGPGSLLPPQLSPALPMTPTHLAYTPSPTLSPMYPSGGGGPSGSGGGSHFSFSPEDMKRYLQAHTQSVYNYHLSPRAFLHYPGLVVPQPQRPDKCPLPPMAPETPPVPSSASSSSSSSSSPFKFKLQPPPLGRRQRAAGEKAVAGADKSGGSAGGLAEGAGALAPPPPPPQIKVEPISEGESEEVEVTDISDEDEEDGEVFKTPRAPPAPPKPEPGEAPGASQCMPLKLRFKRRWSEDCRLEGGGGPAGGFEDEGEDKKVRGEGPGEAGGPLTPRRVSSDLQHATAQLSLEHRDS
An outline of the steps:
(§1)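 Pools were built from human transcription factors expressed in yeast as GST fusions, captured on glutathione beads and DNA-barcoded, along with a tag-only sample. Incubation with 200 nmole of a 16-mer random double-stranded DNA library lasted 30 min at room temperature in Tris/NaCl/DTT/glycerol buffer, and was followed by washing, 0.1% formaldehyde crosslinking, proximity ligation, PCR amplification and Illumina NextSeq500 sequencing. Binding signal is the quotient of each hexamer's read frequency for a factor and its frequency for the tag-only sample.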

Another assay deals with T2, ETV3L (Homo sapiens, UniProt Q6ZN32 1-361).
T2 sequence: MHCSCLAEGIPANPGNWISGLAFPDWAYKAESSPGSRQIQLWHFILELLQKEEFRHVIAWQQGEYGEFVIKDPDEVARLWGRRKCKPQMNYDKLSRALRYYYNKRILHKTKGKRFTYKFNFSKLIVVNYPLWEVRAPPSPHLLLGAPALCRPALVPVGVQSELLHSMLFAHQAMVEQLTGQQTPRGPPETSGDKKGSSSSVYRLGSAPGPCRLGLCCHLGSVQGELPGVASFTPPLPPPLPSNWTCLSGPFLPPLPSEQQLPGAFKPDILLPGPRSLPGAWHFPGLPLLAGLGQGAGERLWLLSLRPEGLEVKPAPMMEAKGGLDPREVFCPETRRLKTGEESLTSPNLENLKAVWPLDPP
An outline of the steps: as §1

The next assay addresses T3, ETS2 (Homo sapiens, UniProt P15036 1-469).
T3 sequence: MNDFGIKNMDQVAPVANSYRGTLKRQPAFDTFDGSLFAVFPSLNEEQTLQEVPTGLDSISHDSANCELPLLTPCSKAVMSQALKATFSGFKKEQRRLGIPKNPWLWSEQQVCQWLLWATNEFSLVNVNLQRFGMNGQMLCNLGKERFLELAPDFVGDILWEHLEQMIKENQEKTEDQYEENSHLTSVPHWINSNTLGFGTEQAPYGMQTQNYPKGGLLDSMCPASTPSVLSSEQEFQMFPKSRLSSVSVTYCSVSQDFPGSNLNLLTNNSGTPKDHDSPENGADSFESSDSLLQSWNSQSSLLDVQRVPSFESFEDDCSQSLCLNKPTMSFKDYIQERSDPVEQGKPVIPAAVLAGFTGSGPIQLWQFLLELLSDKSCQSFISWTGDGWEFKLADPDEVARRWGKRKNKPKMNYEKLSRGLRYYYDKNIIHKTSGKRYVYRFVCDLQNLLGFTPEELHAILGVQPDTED
In outline:
as §1

In another assay the target is T4, SPDEF (Homo sapiens, UniProt O95238 1-335).
T4 sequence: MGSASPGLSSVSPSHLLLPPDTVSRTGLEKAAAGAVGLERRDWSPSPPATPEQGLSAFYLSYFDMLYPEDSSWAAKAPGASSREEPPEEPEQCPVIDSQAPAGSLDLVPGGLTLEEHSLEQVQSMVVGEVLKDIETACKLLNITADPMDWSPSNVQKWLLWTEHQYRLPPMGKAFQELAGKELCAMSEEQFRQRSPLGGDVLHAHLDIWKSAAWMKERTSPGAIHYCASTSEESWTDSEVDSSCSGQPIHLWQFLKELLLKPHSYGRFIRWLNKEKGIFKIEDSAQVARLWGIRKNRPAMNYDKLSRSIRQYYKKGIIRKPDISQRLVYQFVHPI
In outline: as §1

A further assay addresses T5, ETV7 (Homo sapiens, UniProt Q9Y603 1-341).
T5 sequence: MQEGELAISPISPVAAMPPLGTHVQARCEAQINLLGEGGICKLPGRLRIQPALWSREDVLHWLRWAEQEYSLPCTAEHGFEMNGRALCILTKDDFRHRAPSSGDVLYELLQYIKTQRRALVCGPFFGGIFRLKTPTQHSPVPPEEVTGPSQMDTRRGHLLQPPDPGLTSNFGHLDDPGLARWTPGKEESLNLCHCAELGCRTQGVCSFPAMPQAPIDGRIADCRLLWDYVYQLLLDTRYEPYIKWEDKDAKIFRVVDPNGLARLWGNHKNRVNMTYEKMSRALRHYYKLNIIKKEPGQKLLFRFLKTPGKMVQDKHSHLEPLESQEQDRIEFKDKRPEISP
An outline of the steps: as §1

The target of another assay is T6, ELF5 (Homo sapiens, UniProt Q9UKW6-2 1-255).
T6 sequence: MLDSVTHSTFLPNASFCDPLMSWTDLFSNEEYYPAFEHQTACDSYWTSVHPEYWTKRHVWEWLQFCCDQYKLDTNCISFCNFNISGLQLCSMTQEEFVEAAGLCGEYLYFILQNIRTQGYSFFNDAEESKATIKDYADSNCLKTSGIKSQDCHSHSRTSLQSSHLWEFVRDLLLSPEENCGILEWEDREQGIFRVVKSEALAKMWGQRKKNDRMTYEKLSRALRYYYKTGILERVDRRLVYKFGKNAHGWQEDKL
An outline of the steps:
as §1

The target of a further assay is T7, ETV3 (Homo sapiens, UniProt P41162-2 1-143).
T7 sequence: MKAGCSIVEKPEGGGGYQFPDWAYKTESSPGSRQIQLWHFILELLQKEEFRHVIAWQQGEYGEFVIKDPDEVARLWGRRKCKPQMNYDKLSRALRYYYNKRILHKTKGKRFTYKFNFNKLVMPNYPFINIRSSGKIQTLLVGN
In outline: as §1

In another assay the target is ETV6 (Homo sapiens, UniProt P41212 1-452). In outline: as §1
Chain of ETV6 (P41212 whole entry): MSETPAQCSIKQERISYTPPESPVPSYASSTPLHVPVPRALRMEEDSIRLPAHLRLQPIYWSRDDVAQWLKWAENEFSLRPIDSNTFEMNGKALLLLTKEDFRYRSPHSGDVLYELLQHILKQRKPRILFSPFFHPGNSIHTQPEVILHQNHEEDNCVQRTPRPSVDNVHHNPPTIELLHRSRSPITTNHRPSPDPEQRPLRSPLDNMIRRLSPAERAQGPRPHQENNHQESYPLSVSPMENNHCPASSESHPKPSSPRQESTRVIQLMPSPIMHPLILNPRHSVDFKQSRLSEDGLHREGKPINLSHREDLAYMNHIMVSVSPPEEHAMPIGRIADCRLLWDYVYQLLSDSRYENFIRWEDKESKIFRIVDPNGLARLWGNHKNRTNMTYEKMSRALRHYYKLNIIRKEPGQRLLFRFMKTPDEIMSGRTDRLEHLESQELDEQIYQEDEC

On to TTTGGC, for which the binding signal with ERF was 1.29 fold enrichment (6-mer frequency, TF over GST control); with ETV3L it was 1.23 fold enrichment (6-mer frequency, TF over GST control); in the assay with ETS2, 1.18 fold enrichment (6-mer frequency, TF over GST control); in the assay with SPDEF, 1.12 fold enrichment (6-mer frequency, TF over GST control); with ETV7 it was 1.24 fold enrichment (6-mer frequency, TF over GST control); with ELF5, 1.18 fold enrichment (6-mer frequency, TF over GST control). For the same sequence, the binding signal in the assay with ETV3 is 1.21 fold enrichment (6-mer frequency, TF over GST control); with ETV6, 1.26 fold enrichment (6-mer frequency, TF over GST control).

Regarding TTACCG, the binding signal is 1.05 fold enrichment (6-mer frequency, TF over GST control) with ERF; 1.03 fold enrichment (6-mer frequency, TF over GST control) with ETV3L; 1.19 fold enrichment (6-mer frequency, TF over GST control) with ETS2; 1.21 fold enrichment (6-mer frequency, TF over GST control) with SPDEF; 1.17 fold enrichment (6-mer frequency, TF over GST control) in the assay with ETV7; 1.3 fold enrichment (6-mer frequency, TF over GST control) in the assay with ELF5. The binding signal in the assay with ETV3 was 1.23 fold enrichment (6-mer frequency, TF over GST control); with ETV6 it was 1.25 fold enrichment (6-mer frequency, TF over GST control).

Take TTGCAC: the binding signal was 1.3 fold enrichment (6-mer frequency, TF over GST control) with ERF; 1.38 fold enrichment (6-mer frequency, TF over GST control) in the assay with ETV3L; 1.11 fold enrichment (6-mer frequency, TF over GST control) with ETS2; 1.22 fold enrichment (6-mer frequency, TF over GST control) with SPDEF; 1.26 fold enrichment (6-mer frequency, TF over GST control) with ETV7; 1.22 fold enrichment (6-mer frequency, TF over GST control) in the assay with ELF5. Further, the binding signal with ETV3 was 1.23 fold enrichment (6-mer frequency, TF over GST control); with ETV6, 1.26 fold enrichment (6-mer frequency, TF over GST control).

As for CTCAAA, the binding signal in the assay with ERF is 1.11 fold enrichment (6-mer frequency, TF over GST control); with ETV3L, 1.16 fold enrichment (6-mer frequency, TF over GST control); with ETS2 it was 1.2 fold enrichment (6-mer frequency, TF over GST control); with SPDEF it was 1.14 fold enrichment (6-mer frequency, TF over GST control); with ETV7 it was 1.14 fold enrichment (6-mer frequency, TF over GST control); with ELF5, 1.16 fold enrichment (6-mer frequency, TF over GST control). Also, the binding signal is 1.2 fold enrichment (6-mer frequency, TF over GST control) in the assay with ETV3 and 1.21 fold enrichment (6-mer frequency, TF over GST control) with ETV6.

Take GATTTC: the binding signal was 1.57 fold enrichment (6-mer frequency, TF over GST control) in the assay with ERF; 1.73 fold enrichment (6-mer frequency, TF over GST control) with ETV3L; 1.79 fold enrichment (6-mer frequency, TF over GST control) in the assay with ETS2; 1.66 fold enrichment (6-mer frequency, TF over GST control) with SPDEF; 1.56 fold enrichment (6-mer frequency, TF over GST control) in the assay with ETV7; 2.07 fold enrichment (6-mer frequency, TF over GST control) with ELF5. For the same sequence, the binding signal in the assay with ETV3 is 1.71 fold enrichment (6-mer frequency, TF over GST control); in the assay with ETV6 it was 1.8 fold enrichment (6-mer frequency, TF over GST control).

For ACGAAC, the binding signal is 1.05 fold enrichment (6-mer frequency, TF over GST control) with ERF; 1.07 fold enrichment (6-mer frequency, TF over GST control) in the assay with ETV3L; 1.22 fold enrichment (6-mer frequency, TF over GST control) in the assay with ETS2; 1.13 fold enrichment (6-mer frequency, TF over GST control) with SPDEF; 1.21 fold enrichment (6-mer frequency, TF over GST control) with ETV7; 1.09 fold enrichment (6-mer frequency, TF over GST control) with ELF5. Further, the binding signal was 1.04 fold enrichment (6-mer frequency, TF over GST control) with ETV3 and 1.1 fold enrichment (6-mer frequency, TF over GST control) with ETV6.

As for ATAAAC, the binding signal with ERF was 1.19 fold enrichment (6-mer frequency, TF over GST control); with ETV3L, 1.18 fold enrichment (6-mer frequency, TF over GST control); with ETS2, 1.18 fold enrichment (6-mer frequency, TF over GST control); with SPDEF, 1.16 fold enrichment (6-mer frequency, TF over GST control); with ETV7, 1.05 fold enrichment (6-mer frequency, TF over GST control); in the assay with ELF5, 1.17 fold enrichment (6-mer frequency, TF over GST control). In addition, the binding signal was 1.1 fold enrichment (6-mer frequency, TF over GST control) in the assay with ETV3 and 1.19 fold enrichment (6-mer frequency, TF over GST control) with ETV6.

As for CCGTCA, the binding signal was 1.08 fold enrichment (6-mer frequency, TF over GST control) with ERF; 1.28 fold enrichment (6-mer frequency, TF over GST control) with ETV3L; 1.28 fold enrichment (6-mer frequency, TF over GST control) with ETS2; 1.38 fold enrichment (6-mer frequency, TF over GST control) in the assay with SPDEF; 1.26 fold enrichment (6-mer frequency, TF over GST control) in the assay with ETV7; 1.22 fold enrichment (6-mer frequency, TF over GST control) with ELF5. Further, the binding signal in the assay with ETV3 is 1.19 fold enrichment (6-mer frequency, TF over GST control); with ETV6, 1.25 fold enrichment (6-mer frequency, TF over GST control).

The record behind these values is paper PMC7862700, “An all-to-all approach to the identification of sequence-specific readers for epigenetic DNA modifications on cytosine”.
